This is part of a sample that, as a whole, favours compounds with a hit. Of some 83,000 tested, about 20% had one in any assay.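 For each line, cells grew in 96-well plates with the test compound present at a single concentration for 48 hours.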 Calls of active or inactive are those of the source. The calls were made as follows: active = growth percent below 10; inactive = the rest.
Key:
Assay in all cases: NCI-60 one-dose screen, 48 h (100 = growth as untreated, 0 = no growth, -100 = all killed)
Details in all cases: 10 µM
[1] = test system: SR leukemia
[2] = test system: RPMI-8226 leukemia
[3] = test system: OVCAR-8 ovarian
[4] = test system: OVCAR-5 ovarian
[5] = test system: OVCAR-4 ovarian
[6] = test system: SK-OV-3 ovarian
[7] = test system: IGROV1 ovarian
[8] = test system: OVCAR-3 ovarian
[9] = test system: HS 578T breast
[10] = test system: NCI/ADR-RES ovarian
[11] = test system: T-47D breast
[12] = test system: BT-549 breast
[13] = test system: MDA-MB-435 melanoma
[14] = test system: SW-620 colon
[15] = test system: MCF7 breast
[16] = test system: HCT-116 colon
[17] = test system: HCC-2998 colon
[18] = test system: KM12 colon
[19] = test system: MDA-MB-468 breast

Measured: growth

COc1ccc(CN2[C@H](C(=O)NCCCCCCC(=O)NO)Cc3c([nH]c4ccccc34)[C@H]2C2CC2)cc1
active: [3] 2.69% | [4] -21.2% | [6] -33.5% | [7] -42.4% | [8] 3.23% | [9] -1.3% | [11] -10.3% | [13] -49.1% | [14] -68.1% | [15] 6.39% | [16] 2.09% | [17] -36.7% | [19] 4.06%
inactive: [1] 16% | [2] 15.7% | [5] 40.6% | [10] 61.9% | [12] 25.5% | [18] 12.5%

Nc1nc(Nc2ccc(Cl)cc2)n(Cc2cccc(Br)c2)n1
inactive: [1] 10.4% | [11] 15.1%
active: [2] 2.44% | [3] 2.52% | [4] -24.5% | [5] 9.75% | [6] -2.59% | [7] -5.03% | [8] -35.3% | [9] -25.9% | [10] -25% | [12] -51.4% | [13] -64.9% | [14] -16.5% | [15] -31.6% | [16] -57.7% | [17] -71.6% | [18] -0.172% | [19] -46.5%

CC(=O)Nc1ccc(-c2cn(-c3cccc(C(=O)Nc4cc(CN5CCOCC5)cc(C(F)(F)F)c4)c3)nn2)cn1
active: [1] 0.486% | [2] 2.68% | [3] -37% | [4] -95% | [5] -82.6% | [6] -67.6% | [7] -84.6% | [8] -54.5% | [9] -46.2% | [11] -71.5% | [12] -82.1% | [13] -89.1% | [14] -72.6% | [15] -84% | [16] -56.1% | [17] -95.6% | [18] -42.7% | [19] -92.1%
inactive: [10] 67.9%

CC(C)C1=C[C@@]23CC[C@@H]4[C@](C)(CCC[C@]4(C)C(=O)NCc4ccccc4)[C@H]2C[C@@H]1[C@H]1C(=O)CCC(=O)[C@H]13
inactive: [1] 44.4% | [2] 40.4% | [3] 75.1% | [4] 83.8% | [5] 47.3% | [6] 105% | [7] 90.6% | [8] 86.9% | [9] 63.1% | [10] 74% | [11] 51.8% | [12] 68.7% | [13] 86% | [14] 85.4% | [15] 42.7% | [16] 60.4% | [17] 90% | [18] 84.6%

COc1nccnc1NS(=O)(=O)c1ccc(NC2=C(Cl)C(=O)c3nc(C)ccc3C2=O)cc1
inactive: [1] 115% | [2] 94.5% | [3] 99.5% | [4] 112% | [5] 86.5% | [6] 91.4% | [7] 113% | [8] 83.2% | [9] 92.8% | [10] 92.4% | [11] 101% | [12] 101% | [13] 103% | [14] 115% | [15] 108% | [16] 92% | [17] 103% | [18] 111%
active: [19] 9.69%

COc1cc(OC(F)(F)F)ccc1C(=O)Nc1sc2c(c1C#N)CCC(=O)C2
active: [11] -4.87%
inactive: [1] 15.1% | [2] 51.7% | [3] 93% | [4] 138% | [5] 62.1% | [6] 81.2% | [7] 112% | [8] 112% | [9] 75.9% | [10] 75.1% | [12] 14.1% | [13] 97.9% | [14] 31.6% | [15] 73.2% | [16] 40.7% | [17] 111% | [18] 88.1%

O=C(CSc1nnc(-c2ccc3nc(-c4ccccc4)[nH]c3c2)o1)Nc1ccc(Br)cc1
inactive: [1] 32.1% | [2] 41% | [3] 24.8% | [4] 86.1% | [5] 81.3% | [6] 80% | [7] 80.4% | [8] 73.9% | [9] 79.6% | [10] 78.1% | [11] 62.8% | [12] 95.9% | [13] 63.4% | [15] 28.4% | [16] 19.1% | [17] 90.2% | [18] 53.9% | [19] 83.2%
active: [14] 2.94%

Cc1ccc2nc(-c3ccc(-c4nnc(SCC(=O)Nc5ccc(Br)cc5)o4)cc3)[nH]c2c1
inactive: [1] 16.1% | [2] 41.3% | [3] 20.4% | [4] 92.4% | [5] 76.8% | [6] 72.1% | [7] 91.2% | [8] 82.9% | [9] 70.8% | [10] 61.3% | [11] 50.8% | [12] 86.8% | [13] 59.9% | [14] 82.8% | [15] 45.1% | [16] 67.4% | [17] 105% | [18] 70.4%

COc1cnc2c(c1)C(=O)c1c-2n(CCCNC(C)C)c(=O)c2cc(OC)c(OC)cc12
active: [1] 2.52% | [2] -14.8% | [8] 5.2% | [14] -24.9% | [19] 8.82%
inactive: [3] 37% | [4] 70.8% | [5] 28.2% | [6] 22.1% | [7] 32% | [9] 103% | [10] 29.1% | [11] 36.2% | [12] 56.4% | [13] 44% | [15] 11.8% | [16] 25.5% | [17] 48.9% | [18] 29.5%

O=c1[nH]c2ccccc2cc1CSc1ccc(Nc2nccc(-c3ccc(Cl)cc3)n2)cc1
inactive: [1] 59.2% | [2] 21.2% | [7] 11% | [17] 14.6% | [18] 23%
active: [3] -52.9% | [4] -19.5% | [5] -76.8% | [6] -15.1% | [8] -73.9% | [9] -22.1% | [10] -39% | [11] -10.3% | [12] -5.03% | [13] 9.58% | [14] 2.67% | [15] -5.81% | [16] -38.6%

CC(C)c1ccc(C(=O)Nc2sc3c(c2C(N)=O)CCC(=O)C3=O)cc1
inactive: [1] 72.8% | [2] 85% | [3] 94.2% | [4] 114% | [5] 91.5% | [6] 89.4% | [7] 72.4% | [8] 87% | [9] 93.7% | [10] 97.4% | [11] 80.3% | [12] 107% | [13] 91.4% | [14] 105% | [15] 79.3% | [16] 91.9% | [17] 119% | [18] 98.6% | [19] 94.8%

Cc1ccn2c(C(=O)c3ccc(Br)cc3)cc(-c3cc(-c4ccc(N(C)C)cc4)c(C#N)c(N)n3)c2c1
inactive: [1] 64.3% | [2] 83.7% | [3] 38.2% | [4] 66% | [5] 63.3% | [6] 93.8% | [7] 76.6% | [8] 50.2% | [9] 70.2% | [10] 72% | [11] 50.5% | [12] 61.9% | [13] 65% | [14] 41.5% | [15] 46.2% | [16] 36.2% | [17] 64.6% | [18] 62.4%

O=C(CNc1nc(-c2ccccc2)cs1)Nc1ccc(Br)cc1
active: [1] -18.8% | [2] -5.37% | [3] -5.23% | [4] -96.3% | [5] -49.9% | [6] 8.41% | [7] -75.4% | [8] -77.7% | [10] -16.7% | [11] -51.4% | [12] -61.2% | [13] -1.09% | [14] -64.6% | [15] -82.2% | [16] -44.9% | [17] -98.1% | [18] -68.3% | [19] -84.1%
inactive: [9] 16.6%

COC1=C[C@]23CCC(=O)N2CCc2cc4c(cc2[C@@H]3[C@@H]1OC(=O)CCCC(C)C)OCO4
active: [15] 1.77% | [19] 6.02%
inactive: [1] 18.2% | [2] 22.4% | [3] 73.9% | [4] 78.4% | [5] 54% | [6] 53.7% | [7] 43.3% | [8] 45% | [9] 71.8% | [10] 74.9% | [11] 68.3% | [12] 85.4% | [13] 74.1% | [14] 63% | [16] 19.2% | [17] 21.8% | [18] 48.7%

O=C(CSc1nnc(-c2c[nH]c3ccccc23)n1-c1ccccc1)Nc1ccc(C(=O)/C=C/c2ccc(Br)cc2)cc1
inactive: [1] 72.3% | [3] 95.6% | [4] 93.3% | [5] 91.2% | [6] 88.3% | [7] 80.5% | [8] 81% | [9] 82.2% | [10] 94.9% | [11] 57.9% | [12] 87.4% | [13] 85.8% | [14] 97.6% | [15] 25.3% | [17] 94.4% | [18] 72% | [19] 71.1%
active: [2] 7.63% | [16] -32.4%

COc1ccc(OC)c(-c2cc(-c3c[nH]c4ccccc34)nc(N)c2C#N)c1
inactive: [4] 15.1% | [5] 22.9% | [6] 34.3% | [7] 15.9%
active: [1] 8.54% | [2] 6.3% | [3] 6.52% | [8] -23.5% | [9] -16.5% | [10] -34.1% | [11] 0.648% | [12] -25.4% | [13] -5.04% | [14] 6.61% | [15] 3.84% | [16] -45.8% | [17] -37.1% | [18] -27.6% | [19] -9.53%
